Laboratory results from PubChem BioAssay (NCATS).
Records with an inconclusive call do not appear. Activity calls are given as the source filed them. The call rests on the fitted dose curve; in most records, active means well fitted curve in the direction sought with a large enough effect; inconclusive means small, poorly fitted or top-dose-only effect, or another doubt; inactive means no such curve, though single readings can be large; an effect the other way counts as inactive or inconclusive.

What was measured:
[1] = target: Glutathione peroxidase 1 (Homo sapiens) (UniProt P07203); assay: Primary qHTS Assay for Inhibitors of Recombinant Selenoprotein Glutathione Peroxidase 1 (GPX1) (AID 1845191); further: nearly all actives have a fitted effect of over 65% in size
Procedure, shortened: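 10 nM GPX1 + cpd, 30 min RT; start w/ 1 mM GSH, 0.5 mM cumene hydroperoxide, 0.5 mM NADPH, 100 nM GR, 0.01% BSA; buffer 50 mM Tris-HCl pH 7.5, 2 mM EDTA, 150 mM NaCl; Fl 340/450, 0 & 15 min.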

[2] = target: Phospholipid hydroperoxide glutathione peroxidase GPX4 (Homo sapiens) (UniProt P36969); assay: Primary qHTS Assay for Inhibitors of Recombinant Selenoprotein Glutathione Peroxidase 4 (GPX4) (AID 1845192); further: nearly all actives have a fitted effect of over 65% in size
Procedure, shortened: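 NADPH consumption, followed by fluorescence at 340/450 nm between 0 and 15 min, reports GPX4 activity via coupled glutathione reductase (100 nM). Enzyme 200 nM was pre-exposed to compound 30 min; 0.5 mM cumene hydroperoxide and 1 mM GSH served as substrates.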

[3] = Quantitative High-Throughput drug screen in 47 multiple myeloma cell lines against the NCATS MIPE library collection: JIM3_ECACC cell viability assay (AID 1918963; further: nearly all actives have a fitted effect of over 35% in size; further: potency means the concentration at half of the fitted maximal effect)
Procedure, shortened: (§1)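 Luminescent ATP measurement with CellTiter-Glo gives viability, scaled between DMSO-only wells (100%) and media-only wells (0%). Cells, 500 per well, faced library compounds for 48 hours at 37C.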

[4] = Quantitative High-Throughput drug screen in 47 multiple myeloma cell lines against the NCATS MIPE library collection: FR4_PLB cell viability assay (AID 1918924; further: nearly all actives have a fitted effect of over 35% in size; further: potency means the concentration at half of the fitted maximal effect)
Procedure, shortened: as §1

[5] = Quantitative High-Throughput drug screen in 47 multiple myeloma cell lines against the NCATS MIPE library collection: EJM_DSMZ cell viability assay (AID 1918926; further: nearly all actives have a fitted effect of over 30% in size; further: potency means the concentration at half of the fitted maximal effect)
Procedure, shortened: (§2)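 qHTS of the MIPE 4.0 collection: 500 myeloma cells/well, 48 h drug exposure at 37C in 5% CO2, then CellTiter-Glo for 5 min at room temperature before luminescence reading.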

[6] = Quantitative High-Throughput drug screen in 47 multiple myeloma cell lines against the NCATS MIPE library collection: ARP1_JJKsccF8 cell viability assay (AID 1918928; further: nearly all actives have a fitted effect of over 40% in size; further: potency means the concentration at half of the fitted maximal effect)
Procedure, shortened: (§3)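 ATP readout (CellTiter-Glo), 48 h drug incubation, 37 °C/5% CO2, 500 cells per well; normalisation to DMSO (100%) and media-only (0%) controls.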

[7] = Quantitative High-Throughput drug screen in 47 multiple myeloma cell lines against the NCATS MIPE library collection: Karpas620_DSMZ cell viability assay (AID 1918959); further: nearly all actives have a fitted effect of over 30% in size; further: potency means the concentration at half of the fitted maximal effect
Procedure, shortened: as §1

[8] = Quantitative High-Throughput drug screen in 47 multiple myeloma cell lines against the NCATS MIPE library collection: INA6_PLB cell viability assay (AID 1918965; further: nearly all actives have a fitted effect of over 55% in size; further: potency means the concentration at half of the fitted maximal effect)
Procedure, shortened: (§4)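 Steps: seed 500 cells per well; pin-transfer MIPE 4.0 library; incubate 48 h at 37C, 5% CO2, humidified; add CellTiter-Glo, 5 min room temperature; read luminescence.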

[9] = target: Luciferin 4-monooxygenase (Photinus pyralis) (UniProt P08659); assay: Primary firefly luciferase (FLuc) qHTS assay for identification of artifact compounds. (AID 1845220); further: nearly all actives have a fitted effect of over 60% in size
Procedure, shortened: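 FLuc 10 nM; luciferin 10 uM; ATP 10 uM; Tris-acetate pH 7.6, Mg-acetate 10 mM; 15 min RT preincubation; 5 min reaction; luminescence.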

[10] = Primary fluorescence-based thiol-reactive (MSTI) qHTS assay for identification of artifact compounds. (AID 1845221);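 further: thiol-reactive compounds lower the probe fluorescence signal; nearly all actives have a fitted effect of over 65% in size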
Procedure, shortened: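 One-hour, room-temperature, dark incubation of compound with 4 uM MSTI in PBS (pH 7.4, 2% DMSO) precedes a fluorescence read at 525 nm excitation, 598 nm emission; Hill-equation fitting yields concentration-response values.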

[11] = tested on: Nanoluciferase (engineered Oplophorus gracilirostris luciferase); assay: Primary Nanoluciferase (NLuc) qHTS assay for identification of artifact compounds. (AID 1845222);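 further: NLuc secreted into diluted conditioned medium of S16 cells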
Procedure, shortened: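 NLuc from S16 cell medium (1:55) plus test compounds, 15 min, room temperature. Luminescence after Nano-Glo (1:100) addition, 5 min.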

[12] = Quantitative High-Throughput drug screen in 47 multiple myeloma cell lines against the NCATS MIPE library collection: AMO1_DSMZ cell viability assay (AID 1918927; further: nearly all actives have a fitted effect of over 30% in size; further: potency means the concentration at half of the fitted maximal effect)
Procedure, shortened: as §2

[13] = Quantitative High-Throughput drug screen in 47 multiple myeloma cell lines against the NCATS MIPE library collection: ARD_JJKsccE7 cell viability assay (AID 1918929; further: potency means the concentration at half of the fitted maximal effect)
Procedure, shortened: as §2

[14] = Quantitative High-Throughput drug screen in 47 multiple myeloma cell lines against the NCATS MIPE library collection: KMM1_JCRB cell viability assay (AID 1918960); further: nearly all actives have a fitted effect of over 30% in size; further: potency means the concentration at half of the fitted maximal effect
Procedure, shortened: as §3

[15] = Quantitative High-Throughput drug screen in 47 multiple myeloma cell lines against the NCATS MIPE library collection: KHM11_PLB cell viability assay (AID 1918962); further: nearly all actives have a fitted effect of over 35% in size; further: potency means the concentration at half of the fitted maximal effect
Procedure, shortened: as §1

[16] = Quantitative High-Throughput drug screen in 47 multiple myeloma cell lines against the NCATS MIPE library collection: JIM1_ECACC cell viability assay (AID 1918964; further: potency means the concentration at half of the fitted maximal effect)
Procedure, shortened: as §2

[17] = Quantitative High-Throughput drug screen in 47 multiple myeloma cell lines against the NCATS MIPE library collection: JJN3_DSMZ cell viability assay (AID 1918966; further: potency means the concentration at half of the fitted maximal effect; nearly all actives have a fitted effect of over 50% in size)
Procedure, shortened: as §2

[18] = Primary redox qHTS assay for identification of artifact compounds. (AID 1845223)
Procedure, shortened: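 Amplex Red (25 uM) and HRP (250 mU/mL) in HBSS, with compounds for 15 min, then 250 uM DTT for 30 min, room temperature, dark. Fluorescence 525/598 nm read; normalized to DMSO and 10 uM DA3003; Hill fit.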

[19] = Quantitative High-Throughput drug screen in 47 multiple myeloma cell lines against the NCATS MIPE library collection: Karpas417_ECACC cell viability assay (AID 1918961); details: Karpas417 myeloma viability, CellTiter-Glo ATP luminescence, 48 h; viability (% of DMSO): at 45.8 µM (top of the series); further: potency means the concentration at half of the fitted maximal effect
Procedure, shortened: as §4

[20] = Quantitative High-Throughput drug screen in 47 multiple myeloma cell lines against the NCATS MIPE library collection: Delta47_JCRB cell viability assay (AID 1918925; further: nearly all actives have a fitted effect of over 45% in size; further: potency means the concentration at half of the fitted maximal effect)
Procedure, shortened: as §2

Measured: Potency

Sequence of Phospholipid hydroperoxide glutathione peroxidase GPX4 (Homo sapiens) (P36969 whole entry, looked up): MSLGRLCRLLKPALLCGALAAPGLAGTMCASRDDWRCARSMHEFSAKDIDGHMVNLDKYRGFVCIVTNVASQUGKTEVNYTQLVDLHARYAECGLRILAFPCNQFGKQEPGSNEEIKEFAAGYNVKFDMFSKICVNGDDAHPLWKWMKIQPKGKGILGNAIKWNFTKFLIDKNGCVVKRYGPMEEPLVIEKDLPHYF
Sequence of Glutathione peroxidase 1 (Homo sapiens) (P07203 whole entry, looked up): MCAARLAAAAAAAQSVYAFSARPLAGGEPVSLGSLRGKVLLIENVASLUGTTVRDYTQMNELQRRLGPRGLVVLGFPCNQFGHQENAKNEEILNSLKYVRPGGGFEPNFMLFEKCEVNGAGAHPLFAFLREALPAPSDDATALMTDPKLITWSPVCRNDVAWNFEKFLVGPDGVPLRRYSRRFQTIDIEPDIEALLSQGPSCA

CO[C@H]1C[C@@H]2CC[C@@H](C)[C@@](O)(O2)C(=O)C(=O)N2CCCC[C@@H]2C(=O)O[C@H]([C@@H](C)C[C@@H]2CC[C@H](O)[C@H](OC)C2)CC(=O)[C@H](C)C=C(C)[C@@H](O)[C@@H](OC)C(=O)[C@H](C)C[C@H](C)C=CC=CC=C1C
inactive: [1] | [2] | [3]

N[C@@]1(C(=O)O)CS(=O)(=O)[C@H]2[C@H](C(=O)O)[C@H]21
inactive: [1] | [4] | [5] | [6] | [7]
active: [8] 14.8 µM

COc1cc2nc(-c3ccc(N4CCN(C)CC4)cc3)nc(NCCN3CCOCC3)c2cc1OC
active: [4] 0.0296 µM | [5] 0.0264 µM | [12] 0.148 µM | [6] 0.059 µM | [13] 0.296 µM | [7] 0.118 µM | [14] 0.0469 µM | [15] 0.235 µM | [3] 0.148 µM | [16] 0.166 µM | [17] 0.0148 µM
inactive: [1] | [9] | [10] | [11]

O=C1NCC2(CCN(CCc3ccccc3)CC2)O1
inactive: [2]

CC(C)C(=O)Oc1ccc(CO)cc1[C@H](CCN(C(C)C)C(C)C)c1ccccc1
not listed: [1] | [4] | [7] | [8] | [14] | [15] | [17] | [20]
inactive: all other assays above

COc1cc2ncnc(-n3nc(-c4ccccn4)nc3N)c2cc1OC
active: [4] 11.8 µM | [20] 1.48 µM | [5] 14.8 µM | [13] 0.743 µM | [19] 0.132 µM | [15] 5.9 µM | [3] 8.33 µM | [8] 7.43 µM
inactive: [2] | [9] | [10] | [11] | [18] | [12]

NC(N)=Nc1nc(CSCC/C(N)=N/S(N)(=O)=O)cs1
inactive: [2]

COc1ccc2cc(-c3nc(-c4ccc(S(C)=O)cc4)[nH]c3-c3ccncc3)ccc2c1 (configuration not stated)
inactive: [1] | [9] | [10] | [11] | [18]
active: [7] 18.7 µM | [3] 23.5 µM | [8] 14.8 µM

COc1ccc(-n2c(C)c([N+](=O)[O-])c3ccc(O)cc32)cc1
inactive: [1] | [2] | [14] | [15] | [3]

CNC1CCC(N(Cc2cccc(-c3ccncc3)c2)C(=O)c2sc3c(F)ccc(F)c3c2Cl)CC1 (configuration not stated)
active: [4] 14.8 µM | [20] 16.6 µM | [12] 23.5 µM | [6] 16.6 µM | [13] 29.6 µM | [7] 16.6 µM | [15] 0.469 µM | [3] 16.6 µM | [16] 14.8 µM | [8] 8.33 µM
inactive: [2] | [9] | [10] | [11] | [18]

c1ccc2c(-c3cnn4cc(-c5ccc(N6CCNCC6)cc5)cnc34)ccnc2c1
inactive: [2]
active: [5] 11.8 µM | [8] 2.35 µM

CC(C)(C)OC(=O)N[C@H]1CCCCCC=C[C@@H]2C[C@@]2(C(=O)NS(=O)(=O)C2CC2)NC(=O)[C@@H]2C[C@@H](OC(=O)N3Cc4cccc(F)c4C3)CN2C1=O
inactive: [9] | [10] | [11] | [4] | [5] | [12] | [6] | [15] | [3]

C=C1C(=O)OC(CCCCCCCC)C1C(=O)O (configuration not stated)
inactive: [2] | [12] | [6] | [13] | [15] | [16]
active: [20] 14.8 µM | [8] 18.7 µM

CCOC(=O)O[C@]1(C(=O)OCCl)CC[C@@H]2[C@H]3CCC4=CC(=O)C=C[C@]4(C)[C@@H]3[C@@H](O)C[C@@]21C
active: [6] 0.0372 µM
inactive: [4] | [20] | [5] | [12] | [7] | [15] | [3] | [8]

COc1ccc(C2CC(c3ccccc3)=NN2c2ccc(S(N)(=O)=O)cc2)cc1 (configuration not stated)
active: [12] 11.8 µM | [13] 23.5 µM | [7] 16.6 µM | [14] 18.7 µM | [3] 18.7 µM | [16] 14.8 µM | [8] 23.5 µM
inactive: [10] | [11] | [18] | [15]

CC(C)OC(=O)C(C)(C)Oc1ccc(C(=O)c2ccc(Cl)cc2)cc1
inactive: [2] | [12] | [13] | [7] | [14] | [3]
active: [5] 10.5 µM | [15] 26.4 µM | [17] 16.6 µM

C[C@]12CCC3c4ccc(O)cc4CCC3C1CCC2=O (some centres not stated)
inactive: [2] | [20] | [5] | [13] | [7] | [14] | [15] | [3]
active: [4] 1.87 µM | [12] 0.833 µM

CC1(C)CCC2=C(O1)c1ccccc1C(=O)C2=O
active: [4] 20.9 µM | [5] 20.9 µM | [12] 4.69 µM | [6] 18.7 µM | [7] 2.96 µM | [3] 18.7 µM
inactive: [2] | [13]
